Hits are enriched below; roughly 3.5% of the tested compounds scored in any of these assays.
GPR151 ag = activators of human GPR151, primary screen, cell-based, PathHunter beta-arrestin, luminescence. G-protein coupled receptor 151 (Homo sapiens), Q8TDV0. PathHunter beta-arrestin GPR151 cells. activation, % at 11.2 µM. 1% of 650,000 active. AID 1508602, 2020; in the data active = activation above about 4.9%;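 also: 0% = median of compound wells and 100% = cells with positive control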
MITF inh = MITF inhibitors, primary screen, biochemical, AlphaScreen, human; 0.91% of 650,000 active; AlphaScreen MITF homodimerization, bead proximity signal; Microphthalmia-associated transcription factor (Homo sapiens), O75030; inhibition, % at 2.6 µM; AID 1259374, 2018; in the data active = inhibition above about 50%;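 also: 0% = vehicle wells with protein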
FBW7 act = FBW7 E3 ligase activators, primary screen, biochemical, AlphaScreen, human. F-box/WD repeat-containing protein 7 (Homo sapiens), Q969H0. AlphaScreen FBW7–phospho-cyclin E peptide binding, activator screen. normalized activity (activation), % at 26.1 µM. 0.13% of 650,000 active. AID 1259310, 2017; in the data active = normalized activity above about 1.9%;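 also: purified mutant Fbw7 with reduced substrate affinity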
TEAD-YAP block = TEAD-YAP interaction inhibition, primary screen, TEAD-YAP interaction inhibitor project, luminescence, HEK-TIYL cells; TEAD-Gal4/YAP UAS-luciferase luminescence; inhibition, % at 9.12 µM; 1.4% of 640,000 active; AID 1259422, 2018; in the data active = inhibition above about 32%;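 also: 0% = median of test compound wells and 100% = reference inhibitor wells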
GPR151 conf act = GPR151 activators, triplicate retest, confirmation, cell-based, PathHunter beta-arrestin, luminescence; AID 1508609, 2020; GPR151 PathHunter beta-arrestin cells, 90 min; % of EA-reagent control over plate median; activation, % at 11.2 µM; shares compounds with GPR151 ag; 6,700 tested, under 10 active;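 active = mean percent activation across replicates above the confirmation screen cutoff of 4.91%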
GPR119 ag = GPR119 activators in beta-arrestin cells, counter-screen for GPR151 activator project, cell-based, PathHunter beta-arrestin, luminescence, triplicate | shares compounds with GPR151 ag | activation, % at 11.2 µM | 0.3% of 6,700 active | 90 min; 0 = compound-well median, 100 = enzyme-acceptor control;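 active = mean percent activation in the counterscreen above 29.09%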;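 also: counterscreen on off-target GPR119 to flag nonselective hits from the GPR151 activator screen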
Target sequence (Q8TDV5 whole entry, looked up): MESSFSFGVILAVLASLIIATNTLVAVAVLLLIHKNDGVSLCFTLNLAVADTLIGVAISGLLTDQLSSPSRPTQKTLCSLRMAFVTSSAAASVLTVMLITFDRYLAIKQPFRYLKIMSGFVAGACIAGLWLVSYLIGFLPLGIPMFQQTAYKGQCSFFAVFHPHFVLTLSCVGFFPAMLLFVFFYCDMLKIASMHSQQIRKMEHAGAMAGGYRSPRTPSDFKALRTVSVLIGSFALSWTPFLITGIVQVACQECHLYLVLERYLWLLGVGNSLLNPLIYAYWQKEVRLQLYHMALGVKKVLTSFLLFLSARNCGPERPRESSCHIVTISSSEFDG
The depositor's hits bear a star; x = no result given; ! = not active in a repeat.

SMILES	GPR151 ag	MITF inh	FBW7 act	TEAD-YAP block	GPR151 conf act	GPR119 ag
Cc1cc(C(=O)COC(=O)c2cc(Cl)cc(Cl)c2)c(C)n1C	-1.2	-1.1	0.0	-8.5	x	x
CCN(c1ccccc1)S(=O)(=O)c1ccc2[nH]c(=O)ccc2c1	-0.5	13.1	0.3	-5.1	x	x
CCCCOc1ccc(C(=O)Nc2ccc3c4c(cccc24)C(=O)N3CC)cc1	0.7	3.5	0.1	9.2	x	x
COc1cc(NC(=O)c2ccc(-c3ccc(C(=O)NC4CC4)cc3)s2)cc(OC)c1OC	5.3*	7.2	0.1	43.2*	0.6	4.0
O=[N+]([O-])c1ccc(Cc2nnc(-c3ccccc3Cl)o2)cc1	0.7	-0.4	-0.3	27.0	x	x
CC(=O)N1CCC(=NNc2c([N+](=O)[O-])cc(C(F)(F)F)cc2[N+](=O)[O-])CC1	-1.3	8.7	0.1	-12.4	x	x
COc1ccc(CCNc2ccnc(-c3ccc(C(=O)NC4CC4)cc3)n2)cc1	5.5*	9.8	0.1	33.2*	0.1	-4.9
CCN(CC(=O)Nc1nc2c(s1)C(=O)CC(C)(C)C2)c1ccccc1	1.5	11.7	0.1	9.4	x	x
COc1ccc2c(c1)C(c1cccs1)=NNC(c1ccncc1)=N2	0.3	10.3	-0.1	7.3	x	x
CCCNC(=O)CSc1nc2ccccc2n1CC(=O)NC1CCCC1	7.8*	-26.9	0.1	-8.5	0.0	-1.6
COc1ccc(S(=O)(=O)Nc2cccc3c([N+](=O)[O-])cccc23)cc1OC	6.0*	-6.8	-0.2	-20.3	0.1	6.8
CN(c1ccc(F)cc1)S(=O)(=O)c1ccc2[nH]cc(C(=O)NCC3CCCO3)c(=O)c2c1 (stereo not given)	5.4*	-5.4	0.3	-1.4	0.0	0.3
COC(=O)c1ccc(NC(=O)COc2ccc(C34CC5CC(CC(C5)C3)C4)cc2)cc1	5.3*	4.5	0.0	6.9	-0.8	3.4
CCOc1ccc(N2CCn3c2nnc(C(=O)NCc2ccc(Cl)cc2)c3=O)cc1	5.0*	4.2	0.1	0.4	0.0	-10.7
COc1ccc(C(NC(C)=O)c2cc(Cl)c3cccnc3c2O)cc1 (stereo not given)	5.1*	61.7*	-0.5	84.2*	0.0	-7.8
CCOc1ccc(C(=O)CCC(=O)OCC(=O)c2cccc([N+](=O)[O-])c2)cc1	1.5	-1.1	-0.3	1.4	x	x
COc1ccccc1/C=C/c1nn2c(COc3ccccc3)nnc2s1	1.2	-10.1	1.2	-5.0	x	x
CCN(c1ccccc1)S(=O)(=O)c1ccc(-n2cccn2)cc1	9.0*	-0.7	0.1	1.8	0.2	0.7
CCOC(=O)N1CCc2c(sc(NC(=O)c3ccc(S(=O)(=O)N4CCCc5ccccc54)cc3)c2C(=O)OC)C1	3.4	6.4	0.1	-10.6	x	x
COc1cc(NC(=O)Cc2ccc(Cl)cc2)c(OC)cc1Cl	-0.4	49.8	0.2	2.8	x	x
c1ccc(CNc2ncnc3sccc23)cc1	-0.2	-3.9	0.3	1.5	x	x
CN1CCN(C(=O)c2ccc(-c3nc(NCc4cccc(C(F)(F)F)c4)c4ncn(Cc5ccc(C(F)(F)F)cc5)c4n3)cc2)CC1	10.8*	-3.9	0.2	0.2	1.1	-6.8
CCOc1ccccc1NC(=O)c1cc(S(=O)(=O)NCCC2=CCCCC2)ccc1F	0.6	9.2	0.0	2.2	x	x
O=C(Oc1ccc(I)cc1)c1cccc(N2C(=O)CCC2=O)c1	1.2	11.6	0.3	0.7	x	x
CN1CCCC(OC(=O)c2cc(Br)ccc2Cl)C1 (stereo not given)	6.2*	24.8	0.2	-0.2	-0.7	-0.8
SMILES	GPR151 ag	MITF inh	FBW7 act	TEAD-YAP block	GPR151 conf act	GPR119 ag
COCCCNc1nc2c(S(=O)(=O)c3ccccc3)nnn2c2ccccc12	-0.7	5.8	0.0	-1.5	x	x
COc1ccc(S(=O)(=O)NNC(=O)Nc2ccc(Cl)cc2)cc1	8.3*	-4.9	-0.1	-4.5	1.3	8.7
C/C(=N\NC(=O)CNc1ccccc1Cl)C(C)(C)C	5.9*	-5.4	-0.2	-9.2	-0.9	-4.0
O=C(NNC(=O)c1ccccc1F)c1ccc(Cl)nc1	4.9*	7.5	0.0	-14.6	0.0	-0.1
COc1ccc(Cl)cc1C(=O)Nc1ccc(N2CCCCS2(=O)=O)cc1	9.0*	-6.4	-0.2	-8.5	0.3	4.3
C/C(=N/NC(=O)c1n[nH]c2c1CCCC2)c1cccc(O)c1	0.1	-2.8	-0.1	22.8	x	x
COC(=O)c1ccc(COC(=O)c2cc(Br)ccc2O)cc1	-0.5	-11.9	-0.1	-13.3	x	x

Bioassay records: PubChem, The Scripps Research Institute Molecular Screening Center
